According to PubChem BioAssay (NCI):
About 79,000 compounds went through this panel and 15% of them were active in at least one assay; those are over-represented in the sample as a whole. A number with no mark means an inactive call. Activity calls are given as the source filed them. No stated cut-off is given here; in the data, active means growth inhibition above about 70%; inactive means the rest. Where a SMILES comes first, the peptide text is derived from it. [ ]: non-standard residue; d: D form. The star is where a group is joined. Cbz = O=C(OCc1ccccc1)*; Dha = C=C(N)C(=O)O

How the values were obtained:
[1] = NCI Yeast Anticancer Drug Screen. Data for the rad50 strain (AID 155);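 further: 0% = growth of vehicle-only cultures of the same strain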; conditions: S. cerevisiae rad50 strain growth inhibition; at 50.0 µM; active compounds read high
Outline: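 Relative growth inhibition (compound vs vehicle) was measured in yeast with a defined repair-gene alteration.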

[2] = NCI Yeast Anticancer Drug Screen. Data for the mec2-1 strain (AID 157); conditions: S. cerevisiae mec2-1 strain, at 50.0 µM, active compounds read high
Outline: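 Cells of the genetically defined mec2-1 yeast strain are incubated with test compound. Inhibition of growth is calculated against vehicle-treated controls.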

[3] = NCI Yeast Anticancer Drug Screen. Data for the sgs1 mgt1 strain (AID 161);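 further: 0% = growth of cultures given vehicle only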; conditions: S. cerevisiae sgs1 mgt1 strain, at 50.0 µM, active compounds read high
Outline: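 Read-out: growth inhibition vs vehicle controls. Cells: mutant yeast strain deficient in DNA damage repair.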

[4] = NCI Yeast Anticancer Drug Screen. Data for the cln2 rad14 strain (AID 165);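 further: 0% = growth equal to vehicle treated cultures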; conditions: S. cerevisiae cln2 rad14 strain, at 50.0 µM, active compounds read high
Outline: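 The screen exposed genetically defined yeast (cln2 rad14) to test compounds and scored growth inhibition relative to vehicle-treated controls.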

[5] = NCI Yeast Anticancer Drug Screen. Data for the bub3 strain (AID 167); conditions: S. cerevisiae bub3 mutant strain, at 50.0 µM, active compounds read high
Outline: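 Screening used yeast with an engineered genetic alteration affecting cell cycle control. Compound-exposed cultures were compared with vehicle cultures, and reduced growth was taken as inhibition.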

[6] = NCI Yeast Anticancer Drug Screen. Data for the mlh1 rad18 strain (AID 175); conditions: S. cerevisiae mlh1 rad18 strain growth inhibition; at 50.0 µM; active compounds read high
Outline: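 Compound-treated yeast growth, normalised to vehicle controls. Strain bears defined DNA repair mutations.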

Row | Compound | growth inhibition [1] | growth inhibition [2] | growth inhibition [3] | growth inhibition [4] | growth inhibition [5] | growth inhibition [6]
1 | COc1ccc2c(N=[N+]=[N-])c(-c3ccccc3)c(=O)oc2c1 | 11.8% | 2.6% | 35.6% | 17.2% | 3.15% | 30.9%
2 | CCOC(=O)/C=C(/OCC)c1cccc(Cl)c1 | 9.4% | -5.95% | 13.8% | 16.3% | 39.4% | -1.85%
3 | Cn1c(=O)c2[nH]c(SCc3ccccn3)nc2n(C)c1=S | 6.05% | -42.5% | -20.9% | -47.1% | -26.6% | 13.4%
4 | Clc1ccc(Nc2ncco2)cc1Cl | 16.7% | -15.2% | 30.6% | -0.8% | 1.1% | 16.8%
5 | C=CCOC(=O)/C=C\C(=O)OCC=C | -4.6% | 30.6% | 6.8% | -25.3% | 9.1% | 3.15%
6 | COc1ccc2c(c1)C1=C(CC2)C(=O)OC1=O | -0.9% | 11.7% | 28.5% | 2.8% | 5.05% | -4.85%
7 | CCCCS/C=C\SCCCC | 2.85% | 7.55% | -8.5% | -26.4% | 6.7% | -1.65%
8 | c1ccc(CCc2ccnc3ccccc23)cc1 | 8.15% | 3.1% | -2.9% | 1.6% | 9.15% | 5.55%
9 | CC(=O)N1c2ccccc2S(=O)(=O)c2ccccc21 | 1.6% | 12.7% | 0.75% | -15.9% | 2.05% | 0.25%
10 | COc1cc2c(cc1OC)C1C(=O)c3c(O)cc4c(c3OC1CO2)C=CC(C)(C)O4 (stereo unspecified) | 49.8% | 10.3% | 14.3% | 15.3% | 33.9% | 36.7%
11 | CCC(=O)N(C)[C@@H]1Oc2ccc(O)cc2[C@]1(C)c1cc(O)ccc1O | 0.35% | 2.25% | 14.8% | 19.9% | 6.7% | 9.95%
12 | O=C1c2ccccc2-c2c1cccc2[N+](=O)[O-] | 48% | 23.9% | 9.55% | -62.5% | -18.3% | 42.5%
13 | C=C(NC(=O)CNC(=O)OCc1ccccc1)C(=O)O (Cbz-Gly-[Dha]-OH) | 3.05% | 11.2% | 7.4% | -9.85% | 15.7% | 14%
14 | O=C(NO)c1ccc([N+](=O)[O-])cc1 | 58.2% | 31.1% | 46.3% | 7.05% | 17.8% | 22.2%
15 | COc1ccc(/C=N/n2cnc3c(sc(=S)n3-c3ccccc3)c2=O)cc1 | 23% | 1.1% | -8.45% | -1.7% | -23.7% | 12.8%
16 | CC(C)(C)CP(=S)(CCP(CCP(=S)(CC(C)(C)C)CC(C)(C)C)CCP(=S)(CC(C)(C)C)CC(C)(C)C)CC(C)(C)C | -0.75% | -14.6% | -18% | 9.6% | 0.65% | -16.1%
17 | Cc1cccnc1C(=O)O.[Cu+2] | -9.55% | -0.45% | -29.1% | -45.2% | -32.8% | -7.4%
18 | CC(=O)OC1=C(OC(C)=O)N(S(=O)(=O)c2ccc(C)cc2)CCc2ccccc21 | 31.4% | 20.4% | 36.6% | 26.5% | 6.5% | 36%
19 | Cc1cc(O)c(/C=N/C(=S)Nc2ccccc2)c(=O)o1 | -20.4% | -48.8% | -24.1% | -8.65% | -48.2% | -39%
20 | COc1cccc(C=O)c1[O-].COc1cccc(C=O)c1[O-].[Zn+2] | 52.4% | 17.9% | 56.7% | 32.2% | 11.8% | 66%
21 | Nc1c(-c2nc3ccccc3s2)[n+]([O-])c2ccccc2[n+]1[O-] | 7.45% | 20.6% | 19% | 29.6% | -57.8% | 15.9%

Row | Compound | growth inhibition [1] | growth inhibition [2] | growth inhibition [3] | growth inhibition [4] | growth inhibition [5] | growth inhibition [6]
22 | CC(=O)NC(=O)CC(=O)c1ccccc1 | -2.2% | -12.8% | -13.4% | 13.9% | -4.7% | -18.3%
23 | CCCC(C)C(=O)OC1CCCCC1C (stereo unspecified) | -0.95% | 4.25% | -7.85% | -45.6% | 8.1% | 0.6%
24 | O=C(NCc1ccccc1)c1cc(Cl)ccc1O | -20.3% | -7.1% | -7.65% | -37.4% | 0.95% | 5.35%
25 | CC(=O)c1cccc(NC(=O)C(=O)C(C(=O)c2ccccc2F)C2OC(=O)c3ccccc32)c1 (stereo unspecified) | 9.2% | -7.2% | -5.45% | 3.7% | -6.2% | -4.05%
26 | O=C(O)CC1CC(=O)c2cccn21 (stereo unspecified) | -4.35% | 4.85% | -8.15% | 3.6% | 0.8% | -34%
27 | COC1OC(COC(=O)Nc2ccccc2)C2OC12 (stereo unspecified) | 8.45% | 2.8% | 24.6% | -55.4% | -10% | 1.25%
28 | CC(=O)OCC(=O)[C@@]1(O)CC[C@H]2[C@@H]3CC[C@H]4[C@H](Br)C(=O)CC[C@]4(C)[C@H]3C(=O)C[C@@]21C | -20.1% | -33.1% | -11.3% | -12.8% | -8.1% | -23.9%
29 | CCOC(=O)C1(C(C)C)OC2(O)C3CCCN3C(=O)C(C(C)C)N2C1=O (stereo unspecified) | 8.45% | 10.5% | -3% | 20.3% | 8.8% | 17.4%
30 | Cc1[nH]ccc2c3ccc(=O)cc3n(S(=O)(=O)O)c12 | 10.7% | -8.3% | -1.45% | 18.4% | 16.8% | -7.25%
31 | N#C/C(=N\Nc1ccc(F)cc1)C(=O)C1CC1 | 9.1% | 9.05% | 5.8% | 11.3% | 4.3% | 11.7%
32 | NC(=O)c1nnn(-c2ccccc2)n1 | -9.75% | -8.9% | -10% | -12.3% | -5.75% | -12.7%
33 | CC(=O)OC1COC(Cl)C(OC(C)=O)C1OC(C)=O (stereo unspecified) | -4.95% | -2.9% | 0.1% | 3.95% | -8.95% | 1.75%
34 | Cc1c(OC(C)C(=O)O)ccc2c(-c3ccccc3)cc(=O)oc12 (stereo unspecified) | 2.95% | 12.7% | 23.9% | 27.2% | 5.9% | 38.2%
35 | COc1ccc(-c2cc(-c3ccncc3)[nH]c2-c2nccc3ccccc23)cc1 | 94.2% (active) | 82.7% (active) | 97.3% (active) | 79.5% (active) | 73.7% (active) | 85% (active)
36 | OC1C2CCC3C2CC(C(O)(c2ccccc2)c2ccccc2)C13 (stereo unspecified) | -0.2% | -23.6% | -8.75% | -13.2% | -50% | -15.4%
37 | O=[n+]1c2c(n([O-])c3ccccc31)CCCCC2 | 19.6% | -12.7% | -1.9% | -32.5% | -8.35% | -2.85%
38 | O=C(c1ccccc1)N1CCOCC1 | 9.75% | -2.5% | -3.25% | 12.3% | -0.75% | 13.2%
39 | O=P(CCc1ccccc1)(OCCCl)OCCCl | 10.2% | 2.15% | 3.85% | 14.3% | 6.5% | -5%
40 | NC(CCCNCc1ccccc1)C(=O)O (stereo unspecified) | 31.9% | 6.85% | 1.65% | 12.3% | 36.9% | 16.3%
41 | CC(C)CC(O)C(CC(=O)Nc1ccccc1)S(=O)(=O)c1ccccc1 (stereo unspecified) | -21.9% | -16.4% | -6.3% | -28.6% | -15.1% | -11.8%
